From PubChem
Only some compounds are listed: those with a hit (about 1.1% of all), similar ones and a draw of the others.
BioA inh – M. tuberculosis BioA enzyme inhibitors, primary screen, biochemical, plate reader, single point, HTS; 7,8-diaminopelargonic acid synthase BioA (Mycobacterium tuberculosis); purified M. tuberculosis BioA enzyme; inhibition, % at 9.99 µM; 0.096% of 360,000 active; AID 602481, 2012; in the data active = inhibition above about 40%; inconclusive = no clear call, values can overlap the other calls
Mtb bLac sens – beta-lactam sensitization of Mtb H37Rv, H37Rv. M. tuberculosis H37Rv growth with meropenem, percent inhibition. inhibition, % at 25 µM. 0.27% of 330,000 active. AID 434955, 2010;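 also: growth measured after seven days incubation then overnight dye step; 0% = bacteria only wells and 100% = bacteria with antibiotic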
Yp Topo-I inh – Yersinia pestis topoisomerase I inhibitors, primary screen, biochemical, cleavage product accumulation, plate reader, single point. 0.064% of 360,000 active. DNA topoisomerase I (Yersinia pestis CO92). activity, % at 10 µM. AID 504884, 2011. Y. pestis Topo-I cleavage product accumulation; in the data active = activity above about 50%, passing the limit was not always enough; inconclusive = no clear call, values can overlap the other calls
BJeLR lethal – MLPCN primary cell-based screen for lethality selective to Ras in HRASV12 cells; BJeLR (HRASV12) viability, CellTiter-Glo ATP luminescence, 48 h; inhibition, % (test concentration not listed); 0.17% of 300,000 active; in the data active = inhibition above about 50%; inconclusive = no clear call, values can overlap the other calls
RecA intein inh – Mtb RecA intein splicing inhibitors, primary screen, biochemical, fluorescence, HTS; AID 2221, 2009; cell-free RecA intein splicing; inhibition, % (concentration not given with the values); 0.75% of 290,000 active; in the data active = inhibition above about 30%; inconclusive = no clear call, values can overlap the other calls;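 also: 0% = vehicle wells and 100% = reference inhibitor control wells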
CCHFV vOTU inh – CCHFV vOTU protease inhibitors, primary screen, biochemical, Pep-AMC substrate, fluorescence; Crimean-Congo hemorrhagic fever virus L polyprotein viral ovarian tumor (vOTU) protease …; inhibition, % at 11.5 µM; 0.55% of 370,000 active; in the data active = inhibition above about 30%; also: 0% = vehicle wells with enzyme and 100% = no enzyme wells
GFP chromo cs – counter-screen: blocks GFP chromophore formation, dose response, counter-screen, biochemical, fluorescence, homogeneous. cell-free GFP chromophore formation. shares compounds with RecA intein inh. 83% of 2,100 active. EC50, µM
An asterisk follows results filed as active; ? = inconclusive; . = not tested or not shown. Unless noted, no rule for the calls is given here.

SMILES | BioA inh | Mtb bLac sens | Yp Topo-I inh | BJeLR lethal | RecA intein inh | CCHFV vOTU inh | GFP chromo cs
O=C(NC1C(=O)NNC1c1ccccc1)c1ccccc1 (stereo unspecified) | . | 0 | -1 | 9 | 69* | 22 | 25*
O=C(CCl)Nc1c(C(=O)Nc2ccc3c(c2)OCCO3)oc2ccccc12 | 2 | 94 | 3 | 14 | 31* | 6 | 3.6*
CC(C)(C)OC(=O)NCCc1nnc(SCc2ccccc2Cl)o1 | 1 | 1 | 10 | -2 | 1 | 1 | .
C[C@@H]1CN([C@@H](C)CO)C(=O)c2cc(NS(=O)(=O)c3ccccc3)ccc2O[C@H]1CN(C)Cc1ccccc1 | -2 | . | . | . | . | . | .
CC(SCc1ccccc1)C(=O)Nc1ccc(F)cc1 (stereo unspecified) | 1 | -2 | 4 | 0 | 2 | 5 | .
O=C(Cc1cc(=O)[nH][nH]1)N/N=C/c1cccc2ccccc12 | . | 1 | 6 | -6 | 94* | 7 | 7.3*
CCN(CC)c1ccc2c(c1)CCCN2 | . | 25 | . | -6 | 33* | . | >38
CSc1ncccc1C(=O)OCC(=O)N1CC2(C)CC1CC(C)(C)C2 (stereo unspecified) | 0 | 4 | 25 | . | . | -8 | .
CC1(C)Nc2ccc(O)cc2-c2c1ssc2=S | . | 42 | -21 | 6 | 93* | 10 | 2.4*
CCC(=O)N[C@@H]1CC[C@@H](CC(=O)NCc2ccc(OC)cc2)O[C@@H]1CO | -2 | . | . | . | . | . | .
O=C1C(Cl)=C(N2CCOCC2)C(=O)N1c1cccc(Cl)c1 | 1 | 98 | 2 | 2 | 84* | 0 | 2.8*
Cc1nc(COC(=O)c2ccc(CO)cc2)cs1 | 0 | -8 | -3 | 3 | . | -4 | .
C[C@@H]1CN([C@H](C)CO)C(=O)c2cc(C#CC3CC3)cnc2O[C@H]1CN(C)C(=O)c1ccc(F)cc1 | -2 | . | . | . | . | . | .
CCOc1cccc(-c2cc(=O)[nH][nH]2)c1 | 13 | -17 | -3 | 1 | 97* | -11 | 2.5*
CC(NC(=O)/C(C#N)=C/c1ccc(Cl)c([N+](=O)[O-])c1)c1ccccc1 (stereo unspecified) | . | 81 | . | 27 | 62* | 6 | 14*
Cc1c(Cl)cccc1NC(=O)CSc1nnnn1C | -2 | 5 | -2 | . | . | 1 | .
COc1ccc(OCC(=O)N/N=C2\CCCCc3ccccc32)cc1 | . | -5 | 27 | -19 | 4 | 8 | .
O=C(NCC1(c2ccccc2)CCCC1)C1(c2ccccc2)CCCC1 | . | 32 | 68* | 10 | 30* | 11 | >38
COc1nc(N/N=C/c2ccc(-c3ccccc3[N+](=O)[O-])o2)nc(N2CCOCC2)n1 | -2 | 8 | -1 | -7 | 61* | 0 | 35*
O=C(CCN1CCCCC1)NCC[C@@H]1CC[C@@H](NC(=O)c2ccc(F)cc2)[C@H](CO)O1 | 0 | . | . | . | . | . | .
CCN(C(=O)CSc1ncccc1C(=O)Oc1cccc([N+](=O)[O-])c1)c1cccc(C)c1 | 0 | -4 | 6 | -2 | 33* | 1 | ?
CCS(=O)(=O)NCC[C@@H]1CC[C@@H](NC(=O)C2CCOCC2)[C@@H](CO)O1 | -2 | . | . | . | . | . | .
CCCCCCCCCCOC(=O)Cn1c(COc2ccccc2OC)[n+](C)c2ccccc21 | 16 | 54 | 1 | -17 | 49* | 25 | 12*
COc1ccccc1S(=O)(=O)N[C@H]1CC[C@H](CCNC(=O)C2CCOCC2)O[C@@H]1CO | 0 | . | . | . | . | . | .
Cc1ccc(C(C[N+](=O)[O-])c2c(C)[nH]n(-c3ccccc3)c2=O)cc1 (stereo unspecified) | -1 | 95 | -3 | -6 | 93* | 23 | 7.3*
SMILES | BioA inh | Mtb bLac sens | Yp Topo-I inh | BJeLR lethal | RecA intein inh | CCHFV vOTU inh | GFP chromo cs
Cc1cc(C(=O)CCl)c(C)n1CCc1ccc(Cl)cc1 | 1 | 100 | 13 | -1 | 62* | -1 | 21*
O=C(Cc1ccccc1)NC1(O)C(=O)c2ccccc2C1=O | 3 | 1 | 6 | -2 | 66* | 24 | 11*
CCCCCOc1ccc(/C=c2\sc3nc(=O)c(-c4ccccc4)nn3c2=O)cc1OC | . | -6 | 1 | -3 | -4 | -4 | .
COC(=O)CN1C(=O)C2(C(C#N)=C(N)Oc3c2c(C)nn3-c2ccccc2)c2ccccc21 (stereo unspecified) | 0 | -2 | 6 | 4 | 75* | 15 | 15*
CCn1c(-c2ccccc2)c(C(=O)CCl)c2ccccc21 | . | 99 | -4 | 2 | 40* | -6 | 1.6*
Cc1oc2cc([N+](=O)[O-])c(O)c([N+](=O)[O-])c2c1C(=O)c1ccc(Cl)cc1 | 10 | -4 | -1 | 0 | 37* | 13 | 22*
COc1cccc(-c2[nH]nc3c2C(c2ccc(C)o2)C(C#N)=C(N)O3)c1 (stereo unspecified) | . | -4 | . | 9 | 78* | 9 | 17*
C[C@@H]1CN([C@@H](C)CO)C(=O)c2c(c3ccccc3n2C)-c2ccccc2CO[C@H]1CN(C)Cc1ccc(C(=O)O)cc1 | 1 | . | . | . | . | . | .
C[C@@H](NC(=O)/C(C#N)=C/c1ccc(O)c(O)c1)c1ccccc1 | 1 | 6 | -9 | . | . | 6 | .
CC(C)(C)OC(=O)NCCc1nnc(S(=O)(=O)Cc2ccc(Cl)cc2Cl)o1 | -1 | 4 | -15 | 7 | 85* | 9 | >38
C[C@H](CO)N1C[C@H](C)[C@@H](CN(C)S(=O)(=O)c2cn(C)cn2)OCCCC[C@H](C)Oc2ccc(NC(=O)CCC(F)(F)F)cc2C1=O | -2 | . | . | . | . | . | .
CS(=O)(=O)c1ccc(C(=O)OCC(=O)NC23CC4CC(CC(C4)C2)C3)cc1[N+](=O)[O-] | . | -1 | 8 | 29 | 32* | 10 | >38
S=C1Cc2ccccc2N1 | -1 | . | -9 | -5 | 88* | 100* | 1.2*
COc1cccc(S(=O)(=O)N[C@@H]2CC[C@H](CCN)O[C@@H]2CO)c1 | 11 | . | . | . | . | . | .
O=C1/C(=N\S(=O)(=O)c2cccs2)C([n+]2ccc(CCCc3ccccc3)cc2)=C([O-])c2ccccc21 | -2 | 78 | 4 | 2 | 8 | -8 | .
CC1(C)Cc2c(C#N)c(N)n(-c3ccccc3)c(=S)c2CO1 | 1 | -5 | 2 | -1 | 0 | 10 | .
Cc1c(O)ccc(NS(=O)(=O)c2ccccc2)c1C | . | 3 | 1 | 5 | -5 | 4 | .
